Measurements from ChEMBL document CHEMBL4888484, “Replenishing the malaria drug discovery pipeline: Screening and hit evaluation of the MMV Hit Generation Library 1 (HGL1) against asexual blood stage Plasmodium falciparum ,using a nano luciferase reporter read-out” (2022).
In all, about 4,800 compounds went through this assay and about 420 (8.8%) showed an effect of 50% or more. The entries come from a sample that favours strong results as a whole.

tested on: Plasmodium falciparum; experiment: Confirmatory screen in NF54 nanoGlo assay, in single point, at 2uM, 72h; format: functional, Erythrocyte; details: timepoint 72 hour

Point of comparison: `CCC(C(=O)Nc1ccc2c(c1)CN(CCc1ccc(OC)c(OC)c1)C(=O)C(C)O2)c1ccccc1` (centres undefined), “% Inhibition” value 94%. Against it:
- COc1ccc(CCNc2oc(-c3cccnc3)nc2C#N)cc1OC — lower, 31%
- O=C(CNC1=NC(=O)C(c2ccccc2)(c2ccccc2)N1)NCc1ccc(F)cc1 — lower, -1%
- Cc1ccc(OCC(=O)Nc2ccc(N3CCn4c(nc5ccccc54)C3)cc2Cl)cc1 — lower, -17%
- Cc1ccc(OCC(=O)Nc2cc(C)nn2-c2nc3c(cnn3-c3ccc(C)c(C)c3)c(=O)[nH]2)cc1 — lower, 65%
- COc1ccc(-n2ncc3c(NCCNC(=O)c4ccccc4Cl)nc(C)nc32)cc1 — lower, -12%
- C1CCC(Nc2nc3nonc3nc2N2CCCCC2)CC1 — lower, 1%
- CC(C)CN(CC(C)(C)C)C(=O)c1cc[nH]n1 — lower, -6%
- O=C(c1ccccc1Cl)N1CCC[C@H](n2cnc3ccccc3c2=O)C1 — lower, 18%
- O=C(CN1CCN(Cc2ccccc2F)C1=O)NC1CCCCCCC1 — lower, -11%
- CCN(c1ccc(C(=O)N(C)C2(C#N)CCC2)cc1)C(C)C — lower, -3%
- O=S(=O)(Cc1ccccc1)Nc1nnc[nH]1 — lower, -1%
- CCn1nccc1CNc1cc(Cl)cc2c1OCC2 — lower, -8%
- CC(C)(C)OC(=O)N1C[C@@H](O)CC1=O — lower, -11%
- COc1ccc(C(=O)Nc2nnc([C@H]3CC(=O)N(c4ccc(C)cc4)C3)o2)cc1OC — lower, -16%
- COc1ccc(C2CC(c3ccccc3)N(C(C)=O)c3ncnn32)cc1 (centres undefined) — lower, -9%
- COc1ccc(C(=O)N2c3ncnn3C(c3ccccc3)CC2c2ccc(C)cc2)cc1OC (centres undefined) — lower, 78%
- CCCN1CCN(CC(=O)Nc2sccc2C#N)c2cc(F)ccc21 — lower, 2%
- Cc1ccc(NC(=O)c2cc[nH]n2)c(C)c1 — lower, -18%
- COc1ccc(-c2nn3c(N4CCN(CC=Cc5ccccc5)CC4)cc(C)nc3c2C)cc1OC — lower, 55%
- COc1ccc(-c2c(C)nn3c(N4CCC(C(=O)NC5CC5)CC4)cc(C)nc23)cc1OC — lower, 37%
- COc1ccc(-c2cc3nc(C)cc(N4CCN(C/C=C/c5ccccc5)CC4)n3n2)cc1OC — lower, 42%
- Cc1c(C2=NO[C@H]3C(=O)N(c4ccc5ccccc5c4)C(=O)[C@@H]23)cnn1C — lower, 0%
- C[C@H](NC(=O)c1nnn(C)c1C(F)(F)F)c1cscn1 — lower, 7%
- COc1ccc(CCNC(=O)CCCC(=O)Nc2cccnc2)cc1OC — lower, 3%
- COc1ccc(Cl)cc1S(=O)(=O)N(C)[C@H]1CCc2n[nH]c(=O)n2CC1 — lower, -5%
- COCCCN1CC(=O)N[C@@H]2CN(C(=O)CCc3cccnc3)CC[C@@H]2OCc2cccc(c2)Oc2cc(ccc2OC)C1 — lower, 14%
- CCN1CC(=O)N[C@H]2CN(C(=O)CCn3ccnc3C)CC[C@@H]2OCc2cccc(c2)Oc2cc(OC(C)C)cc(c2)C1=O — lower, 9%
- CCc1cc(N2C[C@@H]3NC(=O)CN(C)Cc4ccc(OC)c(c4)Oc4cccc(c4)CO[C@H]3C2)nc(N(C)C)n1 — lower, 60%
- O=c1cc2n(c(=O)[nH]1)CC(c1ccccc1)=NN2 — lower, 4%
- Cc1nnc2sc(Nc3ccccc3)nn12 — lower, -2%
- O=C1NCCCOc2cccc(c2)[C@H]2c3ccc(cc3CCN2C(=O)CCN2CCOCC2)Oc2ccc(O)c1c2 — lower, 59%
- NCc1cccc(C(=O)N2CCc3cc4ccc3[C@@H]2c2cccc(c2)OCCCNC(=O)c2cc(ccc2O)O4)c1 — lower, 93%
- NC(=O)C1CCN(CCC(=O)N2CCc3cc4ccc3[C@@H]2c2cccc(c2)OCCCNC(=O)c2cc(ccc2O)O4)CC1 — higher, 96%
- O=C(NOCc1ccc(F)cc1)NC1CCCCC1 — lower, -5%
- COc1ccc(N2CCN(Cc3c(O)nc(O)c(C#N)c3C)CC2)cc1 — lower, -3%
- COc1ccc(CCN2C(=O)CC[C@H]2c2cn(C)c3ccccc23)cc1OC — lower, -1%
- O=C(c1[nH]nc(C2CC2)c1Br)N1CCC12CCC2 — lower, -8%
- Cc1ccc(C(=O)N2CCCC23CCC3)nn1 — lower, -11%
- COC(=O)[C@]1(C)CN(C(=O)NCc2cc(C#N)ccc2F)C[C@H]1C — lower, 7%
- CCc1nc(C)nc(N2CCN(C[C@H](O)COc3ccccc3C)CC2)c1Cc1cccc(C)c1 — lower, 7%
- O=C(Cc1c(Cl)cccc1Cl)N1CC[C@]2(CCOC2)C1 — lower, -8%
- Cc1noc(Cl)c1CC(=O)N1CCCC(C)(C)CC1 — lower, 38%
- CC[C@@]1(C)CCCN(C(=O)Cc2c(C)noc2Cl)C1 — lower, 84%
- Cc1nc(Cn2nnc(NC(=O)c3cccc(F)c3)c2C)no1 — lower, 1%
- O=C(Nc1nc2cccc(Cl)c2o1)c1cccc(F)c1 — lower, 92%
- CC(C)(C)NC(=O)CNC(=O)c1cccc(F)c1 — lower, -13%
- COC(CNC(=O)OC(C)(C)C)CC(=O)NC1CC(C)CCC1C(C)C (centres undefined) — lower, -7%
- O=C(Cn1cccn1)N1CC(c2nc(-c3ncccn3)no2)C1 — lower, 5%
- N#Cc1cnc(NC2CC3CCC2C3)cn1 (centres undefined) — lower, -8%
- CC(C)CS(=O)(=O)Nc1ccccc1C(N)=O — lower, -5%
- CN(C)CCN(C)c1ccc(Br)cc1NCc1cncn1C — lower, 16%
- COc1ccc(-c2cc(C(=O)Nc3ncc[nH]3)n[nH]2)cc1OC — lower, 29%
- COc1ccc2cccc(NC(=O)c3cc(-c4cc(OC)c(OC)c(OC)c4)n[nH]3)c2n1 — lower, 64%
- COc1cc(NC(=O)c2cc(-c3cccc4ccccc34)[nH]n2)cc(OC)c1OC — lower, 10%
- O=C(COc1ccc(Cl)cc1)n1c2ccccc2c2ccccc21 — lower, -3%
- CC(C)(CNC(=O)[C@](C)(N)c1ccccc1)C(=O)O — lower, -11%
- COc1c2c(cc3c1[C@@H](C#CCOc1ccccc1)[N+](C)(C)CC3)OCO2 — lower, 75%
- CC(C)C(=O)N1CC[C@H](CC(=O)NCc2ccccc2)C1 — lower, -4%
- O=C(c1sc2ccccc2c1Cl)n1nnc2ccccc21 — lower, -8%
- CCOC(=O)N1CCN(c2nccn3nc(-c4ccc(OC)c(OC)c4)cc23)CC1 — lower, -6%
- COc1ccc([C@@]2(C)NC(=O)N(CC(=O)N3CC(=O)Nc4ccccc43)C2=O)cc1OC — lower, 2%
- COc1ccc(CNC(=O)Nc2ccc3c(c2)N(C(=O)c2ccccc2)CCC3)cc1OC — lower, 25%
- COc1ccc([C@H](C(=O)Nc2ccc(N(C)C)cc2)N(Cc2ccccc2)C(=O)Cc2ccccc2)cc1OC — lower, -4%
